GPR151 activ: activators of human GPR151, primary screen, cell-based, PathHunter beta-arrestin, luminescence. activation, % at 11.2 µM. AID 1508602, 2020. 1% of 650,000 active. PathHunter beta-arrestin GPR151 cells; in the data active = activation above about 4.9%;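 note: 0% = median of compound wells and 100% = cells with positive control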
FBW7 activator: FBW7 E3 ligase activators, primary screen, biochemical, AlphaScreen, human; F-box/WD repeat-containing protein 7 (Homo sapiens), Q969H0; AlphaScreen FBW7–phospho-cyclin E peptide binding, activator screen; normalized activity (activation), % at 26.1 µM; 0.13% of 650,000 active; AID 1259310, 2017; in the data active = normalized activity above about 1.9%;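 note: purified mutant Fbw7 with reduced substrate affinity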
MITF inh: MITF inhibitors, primary screen, biochemical, AlphaScreen, human | AlphaScreen MITF homodimerization, bead proximity signal | inhibition, % at 2.6 µM | 0.91% of 650,000 active | AID 1259374, 2018; in the data active = inhibition above about 50%;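 note: 0% = vehicle wells with protein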
TEAD-YAP block: TEAD-YAP interaction inhibition, primary screen, TEAD-YAP interaction inhibitor project, luminescence, HEK-TIYL cells; TEAD-Gal4/YAP UAS-luciferase luminescence; inhibition, % at 9.12 µM; 1.4% of 640,000 active; AID 1259422, 2018; in the data active = inhibition above about 32%;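 note: 0% = median of test compound wells and 100% = reference inhibitor wells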
* hit, by the source's call; ! = a repeat was not active. A selection: hits, their analogues and other compounds. The true share with any hit is near 3.4%.

SMILES	GPR151 activ	FBW7 activator	MITF inh	TEAD-YAP block
CCc1ccccc1NC(=O)c1ccc(NCc2ccccc2OC)c([N+](=O)[O-])c1	0	0	4	43*
CC(=O)Nc1ccc(/C=C(\C#N)c2nc3ccccc3[nH]2)cc1	0	0	3	-31
CCOC(=O)C(C)Oc1ccc2cc(-c3ccccc3)c(=O)oc2c1 (centres undefined)	-4	2.3*	-4	18
CNCCOc1ccccc1-c1ccccc1	0	0	24	0
c1cnc2c(CN3CCCCC3)cccc2c1	3	0	-1	13
COc1ccc(-c2nc(C(N)=O)c3[nH]c(=O)n(-c4ccccc4OC)c3n2)cc1OC	1	0	19	32*
O=C(N/N=C/c1ccc([N+](=O)[O-])s1)c1ccc(F)cc1	1	0	-7	45*
COc1ccc(NC(=O)c2ccc(OC(=O)c3ccc([N+](=O)[O-])cc3)cc2)cc1	0	0	-10	-21
Cc1cc(C)c2c(N)c(C(=O)Nc3nccs3)sc2n1	-1	0	0	70*
O=C(Nc1ccc(N2CCOCC2)cc1)c1ccnc(N2CCC(N3CCOCC3)CC2)c1	1	0	6	8
CCOC(=O)c1[nH]c(C)c(C(=O)OCC(=O)Nc2sccc2C(N)=O)c1C	2	0	-6	32*
Cc1ccc(C2=N/C(=C\c3ccccc3OC(=O)c3ccc(Br)cc3)C(=O)O2)cc1	0	0	-7	37*
COC(=O)c1ccccc1NC(=O)CSc1nnc(NC(=O)C2CCC2)s1	-2	0	-10	-5
O=C(Cc1cccs1)Nc1ccc(F)c(Cl)c1	-1	0	7	-6
Cc1cccc(CC(=O)Nc2cnn(-c3cccc(C(=O)N4CCNC(=O)CC4)c3)c2)c1	4	4.3*	39	6
COc1ccc(C2C(C(C)=O)=C(C)N=c3s/c(=C/c4ccc(OCc5cccc6ccccc56)cc4)c(=O)n32)cc1 (centres undefined)	1	0	3	5
O=C(NCCCN1CCOCC1)c1ccc(CNC(=O)c2cccc(Br)c2)cc1	0	0	3	-8
COc1cc(C(=O)Nc2ccc(F)cc2F)cc(OC)c1OC	0	0	-19	-9
CCN1CCN(C2CCN(Cc3ccccc3C)CC2)CC1	0	0	14	-3
COc1cc(OC)cc(C(=O)N2CCN(Cc3cc(OC)c(OC)c(OC)c3)CC2)c1	-1	0	29	5
COc1ccc(CN2CCCCCC2)cc1	0	0	2	5
COc1ccc(OC)c(C2C=C(c3cccnc3)Nc3ncnn32)c1 (centres undefined)	-1	0	-4	22
c1ccc(-n2cnc3c(NCCN4CCOCC4)nc(-c4ccc(N5CCOCC5)nc4)nc32)cc1	0	0	2	59*
COc1ccc(C2=NN(c3nc(-c4ccc(S(=O)(=O)N5CCCCC5)cc4)cs3)C(c3ccc(OC)cc3)C2)cc1 (centres undefined)	0	0	16	-36
CC(=O)c1ccc(NC(=O)CSc2nnc(Cc3cccn3C)n2CCc2ccccc2)cc1	-1	1	28	2
SMILES	GPR151 activ	FBW7 activator	MITF inh	TEAD-YAP block
Cc1cccc(NS(=O)(=O)c2ccc(NC(=O)c3ccc([N+](=O)[O-])cc3)cc2)c1	3	0	-7	35*
O=C(N/N=C/c1ccc([N+](=O)[O-])o1)c1ccc(F)cc1	-1	0	1	37*
CCOC(=O)N1CCC(NC(=O)CC2C(=O)NCCN2CCc2ccccc2)CC1 (centres undefined)	1	0	5	-2
COc1cccc(NC(=O)CSc2nnc(-c3cccnc3)n2-c2ccccc2C)c1	0	0	11	-2
Cc1ccc(-c2ccccc2)n1-c1ccc(O)c(C(=O)O)c1	-1	0	78*	0
COc1ccc(C2Nn3c(C)nnc3SC2C(=O)N2CCCCC2)cc1 (centres undefined)	0	0	3	4
COc1cc(C(=O)N/N=C/c2ccc(O)cc2O)cc(OC)c1OC	0	0	52*	55*
Oc1ccc(CCNc2nc(Nc3nccc4ccccc34)nc3c2ncn3-c2ccsc2)cc1	1	0	10	66*
COc1ccc(CCNc2nc(Nc3cc(OC)c(OC)c(OC)c3)nc3nc[nH]c23)cc1	3	0	12	61*
CC(=O)c1cccc(-c2nc(NCc3ccccc3)c3ncn(-c4ccsc4)c3n2)c1	4	0	7	14
CC(C)Oc1cc(O)c2c(=O)c(-c3ccc(O)cc3)coc2c1	0	0	3	57*
COc1ccc(OCCn2cc(C(=S)N3CCOCC3)c3ccccc32)cc1	1	0	3	32*
O=C(Nc1cnc2ccccc2c1)c1ccccc1Cl	-6	0	-15	78*
Cc1nc2ccccc2c2c1CC(C(C)(Cl)Br)O2 (centres undefined)	0	0	-4	34*
Cc1cc(NC(=O)Cn2c(=O)n(Cc3ccccc3)c(=O)c3ccccc32)n[nH]1	0	0	-5	4
Cc1ccc2sc(-c3ccc(NS(C)(=O)=O)cc3)nc2c1	-1	1	13	-20
Cc1csc(NC(=O)CSc2nnc(-c3ccccn3)n2-c2ccccc2Cl)n1	0	0	-3	62*
C=CCNC(=O)c1ccc(Cl)cc1[N+](=O)[O-]	-1	0	-34	11
O=C(N/N=C/c1cccc2cccnc12)c1ccc(Cl)cc1	-1	0	37	25
COc1ccc(-n2nc3c(c2NC(=O)c2cc([N+](=O)[O-])ccc2Cl)CSC3)cc1	2	0	13	61*
O=C(O)CCCCCNc1nc2nc[nH]c2c(=O)[nH]1	0	0	-4	2
COc1ccc(C(=O)Nc2nc3c(s2)CN(Cc2ccccc2)CC3)cc1OC	2	0	3	1
O=C(Nc1ccc2c(c1)OCO2)c1cccc(Nc2ccc3ncccc3c2)c1	-1	0	10	-34
CC/C(C)=N\NC(=O)c1cc(C(C)(C)C)[nH]n1	1	0	-10	-23
COc1ccc(-n2c(=S)[nH]c3cc(C(=O)Nc4ccc(F)cc4)ccc3c2=O)c(OC)c1	2	0	3	71*
COc1ccc(C(=O)Nc2nc3c(s2)CCCC3)c(OC)c1	-10	0	4	95*
COc1cc(/C=C/C(=O)c2ccccc2OC)ccc1OCC#N	1	0	10	58*
COc1ccc(NC(=O)CCS(=O)(=O)c2ccc3c(c2)SCC(=O)N3)cc1OC	1	0	-4	-4
CCC(CO)Nc1ccc2ncc(-c3ccco3)n2n1 (centres undefined)	0	0	20	33*
C=CCN(CC(=O)NCc1ccccc1)C(=O)CN1C(=O)C(=O)c2ccccc21	0	0	8	10

Bioassay records from PubChem BioAssay.
